About 9,900 (2.8%) of roughly 350,000 compounds were called active. A call without a number means that no potency is given here. Not shown: some 15% with an inconclusive outcome. The call rests on the fitted dose curve; in most records, active means well fitted activation curve with a large enough effect; inconclusive means small, poorly fitted or top-dose-only effect; inactive means no such curve, though single readings can be large or run the other way. Many of the other results were omitted from the sample, so actives are more common in it than they were.
assay: A quantitative high throughput screen for small molecules that induce DNA re-replication in MCF 10a normal breast cells.; further: nearly all actives have a fitted effect of over 50% in size; settings: MCF 10A DNA re-replication, Hoechst nuclear intensity, 48 h; series mostly up to 46.1 µM
Potency means the concentration at half of the fitted maximal effect.

Row | Compound | Potency
1 | N#Cc1ccc(Oc2ccc(C(F)(F)F)cc2NC(=O)c2ccc(F)cc2)cc1 | inactive
2 | CC(=O)C[C@H](O)CC(=O)[C@@H]1OC(=O)[C@@H](C)C/C=C\Cc2ccccc21 | inactive
3 | O=C(O)C(CCc1ccccn1)c1ccccc1 (centres undefined) | inactive
4 | CCOc1cc(N2CCOCC2)c(OCC)cc1NC(=O)c1cc(C)nc2ccccc12 | inactive
5 | N#Cc1c(-c2ccccc2)c(-c2ccccc2)n[nH]c1=O | 2.59 µM (active)
6 | O=C(N/N=C/c1sc(N2CCCCC2)nc1-c1cccs1)c1cccnc1 | 0.461 µM (active)
7 | CCOc1cccc(/C=C/c2ccc3ccccc3n2)c1OC(C)=O | 23.1 µM (active)
8 | CCOC(=O)c1c(C)[nH]c(C)c1S(=O)(=O)N(C)CC(=O)Nc1ccccc1C | inactive
9 | Cc1ccc(S(=O)(=O)N2CCN(C(=O)CN3C(=O)NC(C)(c4ccc(Cl)cc4)C3=O)CC2)c(C)c1 (centres undefined) | inactive
10 | Cc1cccc(NC(=S)N2CCC(c3nc4ccccc4s3)CC2)c1 | inactive
11 | COC(=O)C1=C(C)NC(=S)NC1c1ccc(OCC(=O)N2CC(C)OC(C)C2)c(OC)c1 (centres undefined) | inactive
12 | COc1ccc(OCCCC(=O)Nc2cccc(S(=O)(=O)N3CCCCCC3)c2)cc1 | inactive
13 | Cc1cccc(OCc2nnc(SCn3nnc4ccccc4c3=O)o2)c1 | inactive
14 | Cc1noc(C)c1S(=O)(=O)N(C)C[C@H]1Oc2ccc(NC(=O)C3CCCCC3)cc2C(=O)N([C@H](C)CO)C[C@@H]1C | inactive
15 | COc1ccc(-c2n[nH]c(C)c2-c2ccccc2OC)c(O)c1 | inactive
16 | O=C(CN1CCc2ccccc2C1)Nc1cccc(S(=O)(=O)N2CCOCC2)c1 | inactive
17 | Cc1cc([N+](=O)[O-])c(=O)[nH]c1C | inactive
18 | COc1ccc(CCNc2nc(-c3cccc(NC(C)=O)c3)cs2)cc1OC | inactive
19 | COc1ccc(/C=N/NC(=O)c2ccccc2)cc1OS(=O)(=O)c1ccccc1 | 20.6 µM (active)
20 | COc1cc2c(cc1OC)CN(C(=O)c1cc(=O)c3ccccc3o1)CC2 | 10.3 µM (active)
21 | CSc1ncccc1C(=O)NCC(c1ccco1)N1CCCCC1 (centres undefined) | inactive
22 | COc1ccc(N/C=C(\C2OC(=O)c3ccccc32)[N+](=O)[O-])cc1 (centres undefined) | inactive
23 | CCCN(CCC)S(=O)(=O)c1cc2c(cc1Br)CCN2C(=O)CC | 18.4 µM (active)
24 | COc1ccc(N(Cc2cc3cc(OC)ccc3[nH]c2=O)S(C)(=O)=O)cc1 | inactive
25 | COc1ccc(-c2cc3ncccc3cn2)cc1 | inactive

Row | Compound | Potency
26 | Cc1ccc(C)c(C(=O)COC(=O)Cn2[nH]c(=O)c3ccccc3c2=O)c1 | inactive
27 | COC1=CC(=O)OC(c2ccc(OC)cc2)C1 (centres undefined) | inactive
28 | COc1ccc(/C=C/C(=O)Nc2c(C)nn(C)c2C)cc1COc1ccc(Br)cc1 | 4.61 µM (active)
29 | Cc1ccc(SCc2c(C(=O)N/N=C/C3CC=CCC3)nnn2-c2nonc2N)cc1 (centres undefined) | inactive
30 | CN(C)c1ccc(/C=N/Nc2cc(N3CCOCC3)nc(N3CCOCC3)n2)cc1 | inactive
31 | COc1ccccc1-c1nnc(-c2ccc(F)cc2)o1 | inactive
32 | Cc1ccc(-c2nc3ccccc3[nH]2)cc1NC(=O)c1sc2ccccc2c1Cl | 20.6 µM (active)
33 | O=c1cc(N2CCN(Cc3ccccc3)CC2)c(-c2ccccc2)n[nH]1 | inactive
34 | CC1CCCCN1CC(=O)NCc1ccc2c(c1)OCO2 (centres undefined) | inactive
35 | CCN(CC(=O)Nc1ccccc1C(=O)NC1CC1)Cc1cccs1 | inactive
36 | CC1(c2ccccc2)NC(=O)N(CC(=O)N2CC(=O)Nc3ccccc32)C1=O (centres undefined) | inactive
37 | O=C(Nc1ccc2ccccc2c1[N+](=O)[O-])c1ccccc1 | inactive
38 | O=[N+]([O-])c1ccc(COc2ccccc2CN2CCOCC2)cc1 | inactive
39 | O=C(Cn1nnc(-c2ccccc2)n1)NC(=O)NC1CCCC1 | inactive
40 | COc1ccc2oc(C(=O)NCc3ccco3)c(C)c2c1 | inactive
41 | CCCn1nc(NS(=O)(=O)c2ccccc2)c2cc3cc(C)ccc3nc21 | inactive
42 | Cc1ccccc1NC(=O)CSC(=O)c1ccccc1 | inactive
43 | Nc1ccccc1SC(C[N+](=O)[O-])c1ccccc1 (centres undefined) | 10.3 µM (active)
44 | COc1ccc(Cl)cc1NC(=O)CN1CCN(C(=O)N2CCOCC2)CC1 | inactive
45 | COc1ccc(CCN2CC(C(=O)OCC(=O)NCc3ccccc3Cl)CC2=O)cc1OC (centres undefined) | inactive
46 | O=C(Nc1cccc(S(=O)(=O)N2CCCC2)c1)c1cncc(Br)c1 | inactive
47 | CCOC(=O)c1cnc(-n2nc(C)cc2C)nc1Nc1cccc(C(C)=O)c1 | inactive
48 | Cc1ccc(C(=O)N/C(=C\c2cn(C)c3ccccc23)C(=O)N2CCN(C)CC2)cc1 | inactive
49 | O=C1CCC/C=C\C[C@@H](CC(=O)N(CCO)Cc2ccccc2)C(=O)NCCO1 | inactive
50 | N=C1c2ccccc2-c2ccccc21 | inactive

Row | Compound | Potency
51 | Cc1c(O)c(C)c2c(c1O)C(=O)C[C@@H](c1ccccc1)O2 | inactive
52 | COCCCn1c(-c2cccs2)nc2nc3ccccc3nc21 | 18.4 µM (active)
53 | Cc1ccc(C(=O)/C=C/c2c(C)nn(-c3ccccc3)c2Cl)cc1 | 16.4 µM (active)
54 | COCCCNC(=O)/C=C/c1ccc(OCc2c(F)cccc2Cl)cc1 | inactive
55 | c1ccc2cc3c(NCCN4CCOCC4)ccnc3cc2c1 | 4.61 µM (active)
56 | Cc1cccn2c(=O)c(/C=C(\C#N)C(N)=O)c(N3CCCCCC3)nc12 | inactive
57 | CCC(=O)N1CCc2cc(S(=O)(=O)NC(C(=O)N3CCc4ccccc4C3)C(C)C)ccc21 (centres undefined) | inactive
58 | CCC1=Nc2cc(C(=O)NCCCN3CCOCC3)ccc2Sc2ccc(Br)cc21 | inactive
59 | Cc1nc2ccc(NC(=O)c3cccc(S(=O)(=O)N4CCOCC4)c3)cc2s1 | inactive
60 | O=C(CSc1nccn1-c1cccc(F)c1)NC1CCCC1 | inactive
61 | COc1cc(OC)cc(C(=O)NC(C(=O)N2CCC2)C(C)C)c1 (centres undefined) | inactive
62 | O=C1NC(c2ccncc2)Nc2sc3c(c21)CCCC3 (centres undefined) | inactive
63 | Cc1cc(NC(=O)CSc2nnc(-c3ccco3)n2N)no1 | inactive
64 | COC(=O)c1cc(NC(=O)Cc2ccccc2[N+](=O)[O-])ccc1Cl | inactive
65 | COc1ccc(CCNC(=O)c2cc(-c3ccc4c(c3)OCO4)on2)cc1OC | inactive
66 | CC(=O)c1ccc(NC(=O)C(C)OC(=O)c2ccc(NS(=O)(=O)c3ccc4[nH]c(=O)[nH]c4c3)cc2)cc1 (centres undefined) | inactive
67 | Cc1cccc(NC(=O)c2sc3nc4c(c(-c5ccco5)c3c2N)CCC4)c1 | 13 µM (active)
68 | CCCn1nc(C(=O)OCc2nc(N)nc(Nc3ccccc3C)n2)c2ccccc2c1=O | inactive
69 | CSc1nc(N(C)NC(=O)c2cccc(C)c2)c2ccccc2n1 | 0.231 µM (active)
70 | O=C(CN1C(=O)NC2(CCCCCC2)C1=O)NCc1ccc(F)cc1 | inactive
71 | CCOc1ncccc1C(=O)OCC(=O)Nc1cccc(S(=O)(=O)N2CCCCCC2)c1 | inactive
72 | CCOc1ccc(C(=O)CCN2CCOCC2)cc1 | 18.4 µM (active)
73 | CN(C)C(=O)CCc1ccc2c3c([nH]c2c1)[C@]1(CCc2ccccc2)[C@@H](C(=O)N2CCCCC2)C[C@H](CC(=O)NCCC2=CCCCC2)C(=O)N1CC3 | inactive
74 | Cc1nnc(NC(=O)/C=C/c2ccco2)s1 | inactive
75 | O=C1OC(Oc2ccc(Br)cc2)(c2ccccc2)c2ccccc21 (centres undefined) | 11.6 µM (active)

Row | Compound | Potency
76 | COc1ccc(S(=O)(=O)N2CCCCC2)cc1NC(=O)COc1ccccc1 | inactive
77 | COc1cc(C2C(C(=O)c3ccc(C)o3)=C(O)C(=O)N2CCc2ccccc2)ccc1O (centres undefined) | inactive
78 | COC(=O)c1ccc(CSc2nnc(N)s2)o1 | inactive
79 | COC(=O)[C@]1(Cc2ccccc2)N[C@H](CN(C)S(=O)(=O)c2ccc(OC(F)(F)F)cc2)[C@@H]2C(=O)N(C)C(=O)[C@@H]21 | inactive
80 | COc1ccc(-c2csc(Nc3ccccn3)n2)cc1 | inactive
81 | Nc1nonc1-n1nnc(C(=O)N/N=C/c2ccccc2O)c1CN1CCCC1 | inactive
82 | OCC[C@H]1C[C@@H](O)[C@H](O)[C@]2(OCCCc3ccccc32)O1 | inactive
83 | Cn1c2ccccc2c(=O)c2c(O)cccc21 | inactive
84 | O=C(O)CCCC(=O)Nc1ccccc1-n1ccnc1 | inactive
85 | Cc1cccc(NC(=S)NC(=O)c2ccc(Br)o2)c1 | inactive
86 | CS(=O)(=O)N(CC(O)Cn1c2ccccc2c2ccccc21)c1cccc2ccccc12 (centres undefined) | 16.4 µM (active)
87 | CC(=O)NCCC(=O)Nc1nc(C)c(Cc2ccc3c(c2)OCO3)s1 | inactive
88 | Cc1cccc(N=C2NC(=O)/C(=C/c3cn(C)c4ccccc34)S2)c1 | 10.3 µM (active)
89 | Cc1c(/C=N/N2C(=O)C3C4C=CC(C4)C3C2=O)c2ccccc2n1C (centres undefined) | inactive
90 | CN(Cc1cccs1)C(=O)CN1C(=O)c2ccccc2S1(=O)=O | inactive
91 | COc1ccc(NC(=O)Nc2cccc3cccnc23)cc1 | inactive
92 | O=C(COC(=O)c1cccnc1Cl)Nc1ccc(S(=O)(=O)N2CCOCC2)cc1 | inactive
93 | O=c1cc(N2CCCCC2)c(-c2ccccc2)nn1Cc1cccc(F)c1 | 20.6 µM (active)
94 | COc1ccc(CCNC(=O)Cn2c(=O)n(CC3CCCO3)c(=O)c3ccccc32)cc1OC (centres undefined) | inactive
95 | O=C1NC(c2ccccc2)Cc2ccncc21 (centres undefined) | inactive
96 | CCn1nc(C(=O)Nc2ccc(N3CCOCC3)cc2)c2ccccc2c1=O | inactive
97 | Cc1c(NC(=O)CN(C)CC(=O)Nc2ccc(F)c(F)c2F)c(=O)n(-c2ccccc2)n1C | inactive
98 | COc1ccc(NC(=O)CN(C)CC(=O)Nc2cccc(C(F)(F)F)c2)cc1 | inactive
99 | Cc1cc(C)c(C#N)c(SCC(=O)N(CC(C)C)C2CCS(=O)(=O)C2)n1 (centres undefined) | inactive

— PubChem BioAssay AID624296 (National Center for Advancing Translational Sciences (NCATS), 2012)
